Hit rate of the full screen: of about 5,500 compounds, about 2,000 (36%) were called active. About 18% were inconclusive and are not listed. Rule as the data show it: active = normalized growth mostly below about 0.91 (no sharp cut-off); inconclusive = no clear call, values can overlap the other calls; inactive = mostly above about 0.92. Some of the results follow.
Experiment: chemical genetic growth profiling, strain panel (AID 1159580);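 also: tested at 20 µM; growth read once vehicle control cultures reached saturation at 30 °C; 1 = growth at the plate median or of vehicle wells; lower values mean less growth of the strain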
Conditions: growth OD

Measured: normalized growth

CC(=O)Oc1c(C)cccc1C(=O)O
inactive: S. cerevisiae deletion strains, locus YJR043C, strain POL32, stronger effect = lower value 1 | S. cerevisiae deletion strains, locus YJR075W, strain HOC1, stronger effect = lower value 1.01 | S. cerevisiae deletion strains, locus YKL009W, strain mrt4, stronger effect = lower value 0.975 | S. cerevisiae deletion strains, locus YKL068W, stronger effect = lower value 0.995 | S. cerevisiae deletion strains, locus YKL085W, strain MDH1 (second series), stronger effect = lower value 1 | S. cerevisiae deletion strains, locus YKL085W, strain MDH1, stronger effect = lower value 1 | S. cerevisiae deletion strains, locus YKL160W, strain elf1, stronger effect = lower value 0.994 | S. cerevisiae deletion strains, locus YKL190W, strain CNB1, stronger effect = lower value 1.01 | S. cerevisiae deletion strains, locus YKR001C, strain vps1, stronger effect = lower value 1.02 | S. cerevisiae deletion strains, locus YKR026C, strain gcn3, stronger effect = lower value 0.986 | S. cerevisiae deletion strains, locus YKR091W, strain srl3, stronger effect = lower value 1.02 | S. cerevisiae deletion strains, locus YLL001W, strain dnm1, stronger effect = lower value 0.986 | S. cerevisiae deletion strains, locus YLL026W, stronger effect = lower value 1.01 | S. cerevisiae deletion strains, locus YLL041C, strain sdh2, stronger effect = lower value 0.991 | S. cerevisiae deletion strains, locus YLR027C, strain aat2, stronger effect = lower value 0.989 | S. cerevisiae deletion strains, locus YLR039C, strain RIC1, stronger effect = lower value 1 | S. cerevisiae deletion strains, locus YLR058C, strain SHM2, stronger effect = lower value 1.01 | S. cerevisiae deletion strains, locus YLR102C, strain apc9, stronger effect = lower value 1.01 | S. cerevisiae deletion strains, locus YLR221C, strain rsa3, stronger effect = lower value 1.02 | S. cerevisiae deletion strains, locus YLR258W, strain gsy2, stronger effect = lower value 0.999 | S. cerevisiae deletion strains, locus YLR262C, strain YPT6 (second series), stronger effect = lower value 1.03 | S. cerevisiae deletion strains, locus YLR262C, strain YPT6, stronger effect = lower value 1.05 | S. cerevisiae deletion strains, locus YLR268W, strain sec22, stronger effect = lower value 1.01 | S. cerevisiae deletion strains, locus YLR320W, strain mms22, stronger effect = lower value 1.03 | S. cerevisiae deletion strains, locus YLR330W, strain CHS5, stronger effect = lower value 1 | S. cerevisiae deletion strains, locus YLR342W, strain FKS1 (second series), stronger effect = lower value 1.02 | S. cerevisiae deletion strains, locus YLR342W, strain FKS1, stronger effect = lower value 1 | S. cerevisiae deletion strains, locus YLR357W, strain rsc2, stronger effect = lower value 1.04 | S. cerevisiae deletion strains, locus YLR370C, strain arc18, stronger effect = lower value 0.992 | S. cerevisiae deletion strains, locus YLR371W, strain rom2, stronger effect = lower value 1.01 | S. cerevisiae deletion strains, locus YLR384C, strain iki3, stronger effect = lower value 1.01 | S. cerevisiae deletion strains, locus YLR418C, strain cdc73, stronger effect = lower value 1.03 | S. cerevisiae deletion strains, locus YML016C, strain PPZ1, stronger effect = lower value 1.02 | S. cerevisiae deletion strains, locus YML032C, strain rad52, stronger effect = lower value 1.02 | S. cerevisiae deletion strains, locus YML120C, strain ndi1, stronger effect = lower value 1.02 | S. cerevisiae deletion strains, locus YML124C, strain tub3, stronger effect = lower value 1.01 | S. cerevisiae deletion strains, locus YMR058W, strain fet3, stronger effect = lower value 1.02 | S. cerevisiae deletion strains, locus YMR078C, strain ctf18, stronger effect = lower value 1.02 | S. cerevisiae deletion strains, locus YMR125W, strain sto1, stronger effect = lower value 1 | S. cerevisiae deletion strains, locus YMR129W, stronger effect = lower value 1.02 | S. cerevisiae deletion strains, locus YMR205C, strain PFK2, stronger effect = lower value 0.986 | S. cerevisiae deletion strains, locus YMR223W, strain ubp8, stronger effect = lower value 1.01 | S. cerevisiae deletion strains, locus YMR231W, strain pep5, stronger effect = lower value 1.01 | S. cerevisiae deletion strains, locus YMR263W, strain SAP30, stronger effect = lower value 1.01 | S. cerevisiae deletion strains, locus YMR307W, strain GAS1, stronger effect = lower value 1.05 | S. cerevisiae deletion strains, locus YNL067W, strain RPL9B, stronger effect = lower value 1.01 | S. cerevisiae deletion strains, locus YNL071W, strain lat1, stronger effect = lower value 1.02 | S. cerevisiae deletion strains, locus YNL128W, strain TEP1, stronger effect = lower value 1.01 | S. cerevisiae deletion strains, locus YNL153C, strain GIM3, stronger effect = lower value 1.01 | S. cerevisiae deletion strains, locus YNL209W, strain ssb2, stronger effect = lower value 1.01 | S. cerevisiae deletion strains, locus YNL233W, strain BNI4, stronger effect = lower value 1.01 | S. cerevisiae deletion strains, locus YNL248C, strain rpa49, stronger effect = lower value 1.01 | S. cerevisiae deletion strains, locus YNL250W, strain rad50, stronger effect = lower value 1.02 | S. cerevisiae deletion strains, locus YNL271C, strain bni1, stronger effect = lower value 1.01 | S. cerevisiae deletion strains, locus YNL298W, strain CLA4, stronger effect = lower value 0.987 | S. cerevisiae deletion strains, locus YNL307C, strain MCK1, stronger effect = lower value 1.02 | S. cerevisiae deletion strains, locus YNL322C, strain KRE1 (second series), stronger effect = lower value 1.01 | S. cerevisiae deletion strains, locus YNL322C, strain KRE1, stronger effect = lower value 1.01 | S. cerevisiae deletion strains, locus YNR049C, strain mso1, stronger effect = lower value 0.978 | S. cerevisiae deletion strains, locus YNR052C, strain pop2, stronger effect = lower value 1.01 | S. cerevisiae deletion strains, locus YOL006C, strain TOP1, stronger effect = lower value 1.02 | S. cerevisiae deletion strains, locus YOL012C, strain htz1 1.54 | S. cerevisiae deletion strains, locus YOL147C, strain pex11, stronger effect = lower value 1.01 | S. cerevisiae deletion strains, locus YOR001W, strain rrp6, stronger effect = lower value 1.01 | S. cerevisiae deletion strains, locus YOR061W, strain CKA2, stronger effect = lower value 1 | S. cerevisiae deletion strains, locus YOR069W, strain VPS5, stronger effect = lower value 1.01 | S. cerevisiae deletion strains, locus YOR070C, strain gyp1, stronger effect = lower value 0.99 | S. cerevisiae deletion strains, locus YOR080W, strain dia2, stronger effect = lower value 0.999 | S. cerevisiae deletion strains, locus YOR083W, strain WHI5, stronger effect = lower value 1.01 | S. cerevisiae deletion strains, locus YOR106W, strain vam3, stronger effect = lower value 1.01 | S. cerevisiae deletion strains, locus YOR136W, strain idh2, stronger effect = lower value 1.02 | S. cerevisiae deletion strains, locus YOR144C, strain elg1, stronger effect = lower value 1.02 | S. cerevisiae deletion strains, locus YOR184W, strain ser1, stronger effect = lower value 1.01 | S. cerevisiae deletion strains, locus YOR265W, strain rbl2, stronger effect = lower value 0.993 | S. cerevisiae deletion strains, locus YOR270C, strain vph1, stronger effect = lower value 1.06 | S. cerevisiae deletion strains, locus YOR290C, strain snf2, stronger effect = lower value 0.99 | S. cerevisiae deletion strains, locus YOR316C, strain cot1, stronger effect = lower value 1.02 | S. cerevisiae deletion strains, locus YPL051W, strain arl3, stronger effect = lower value 1 | S. cerevisiae deletion strains, locus YPL055C, strain LGE1, stronger effect = lower value 1.03 | S. cerevisiae deletion strains, locus YPL078C, strain atp4, stronger effect = lower value 1.02 | S. cerevisiae deletion strains, locus YPL106C, strain sse1, stronger effect = lower value 1.06 | S. cerevisiae deletion strains, locus YPL240C, strain hsp82, stronger effect = lower value 0.973 | S. cerevisiae deletion strains, locus YPL241C, strain CIN2, stronger effect = lower value 0.986 | S. cerevisiae deletion strains, locus YPR119W, strain clb2, stronger effect = lower value 1 | S. cerevisiae deletion strains, locus YPR141C, strain kar3, stronger effect = lower value 1 | S. cerevisiae deletion strains, locus YPR163C, strain tif3, stronger effect = lower value 1.01 | S. cerevisiae deletion strains, locus YPR167C, strain met16, stronger effect = lower value 1.01 | S. cerevisiae deletion strains, strain wtn01, stronger effect = lower value 1 | S. cerevisiae strains, strain wild type, stronger effect = lower value 0.993

Reference: PubChem BioAssay AID1159580 (chemical genetic matrix, 2015)
